Screening results from PubChem BioAssay.
Only some compounds are listed: those with a hit (about 11% of all), similar ones and a draw of the others.
AMA1-RON2 inh – disrupts binding of P. falciparum AMA1 to RON2; AlphaScreen AMA1-biotinylated RON2 peptide binding; Potency, µM (top dose mostly 58.2 µM), actives largely listed as inhibitors; actives 0.2% (n = 360,000); note: nearly all actives have a fitted effect of over 45% in size
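AMA1 (3D7) with his tag at 25 nM final met compounds first, then biotinylated RON2 peptide at 25 nM; detection used donor plus acceptor beads, 10 µg/mL apiece, read by AlphaScreen after 30 min at room temperature.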
AmpC inh detg – inhibitors of E. coli AmpC beta-lactamase with detergent; P00811; Potency, µM (titrated, usually from 114 µM), hits mostly inhibitors; AmpC hydrolysis of nitrocefin, absorbance 480 nm, 0.01% Triton; AID 485294; actives 0.041% (n = 370,000); note: nearly all actives have a fitted effect of over 25% in size
Target sequence (P00811 whole entry, looked up): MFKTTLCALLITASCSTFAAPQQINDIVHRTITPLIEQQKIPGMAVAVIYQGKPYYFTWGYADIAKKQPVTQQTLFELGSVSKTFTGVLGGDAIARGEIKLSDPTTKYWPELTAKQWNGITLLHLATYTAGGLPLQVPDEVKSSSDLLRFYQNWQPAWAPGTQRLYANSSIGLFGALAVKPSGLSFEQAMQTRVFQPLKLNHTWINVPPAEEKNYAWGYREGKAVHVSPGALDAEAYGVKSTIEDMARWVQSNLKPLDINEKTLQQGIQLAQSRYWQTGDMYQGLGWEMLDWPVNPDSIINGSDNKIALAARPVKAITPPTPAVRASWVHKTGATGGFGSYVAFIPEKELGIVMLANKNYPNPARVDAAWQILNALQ
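AmpC (5.3 nM in the dispensed reagent) in 20 mM phosphate pH 7.0 with 0.01% (detergent screen) or 0.0001% Triton X-100 was preincubated with compounds for 15 min at room temperature. Nitrocefin was then added from an 800 uM solution, and hydrolysis was followed at 480 nm.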
Pf growth 48h – P. falciparum growth inhibition at 48 hours (one generation). P. falciparum luciferase growth in erythrocytes, 48 h. Potency, µM (doses to about 28.7 µM), actives largely listed as inhibitors. actives 5.9% (n = 310,000). AID 504832
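Luciferase-expressing parasites in RBCs, 2% Hct / 0.1% parasitemia final; RPMI 1640 + 0.5% Albumax; 37 C, 5% CO2, one generation; luminescence read-out, lower signal = inhibition.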
AmpC no deterg – blocks E. coli AmpC beta-lactamase in detergent-free assay | P00811 | AmpC nitrocefin hydrolysis, absorbance 480 nm, 0.0001% Triton | Potency, µM (top dose mostly 57.1 µM), hits mostly inhibitors | actives 0.52% (n = 330,000) | AID 485341; note: nearly all actives have a fitted effect of over 20% in size
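20 mM phosphate pH 7.0 + 0.01% (detergent screen) or 0.0001% Triton X-100; 5.3 nM AmpC reagent; cpd preinc 15 min RT; nitrocefin (800 uM stock) to start; A480 q20 s × 4 min; Activity was normalised to no-enzyme and no-compound control wells.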
HCV inh – blocks hepatitis C virus. Huh7.5.1 HCVcc-Cre infection, luciferase reporter, 44 h. Potency, µM (doses to about 41.8 µM), most hits filed as inhibitors. actives 3.4% (n = 340,000). AID 651820
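Seed cells (1,000/well) for 4 h; treat with compound and infect with HCVcc-Cre, moi about 0.5. Incubate 44 h, then detect luciferase activity.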
Pf growth 96h – P. falciparum growth inhibition at 96 hour, primary screen for plastid delayed-death inhibitors. P. falciparum luciferase reporter growth, 96 h. Potency, µM (highest dose often 28.7 µM), actives largely listed as inhibitors. actives 6.9% (n = 320,000)
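Parasite growth measured via integrated firefly luciferase reporter in P. falciparum. Infected erythrocytes at 2% hematocrit, 0.05% parasitemia final were treated 96 hours at 37 C under 5% CO2, and luminescence was read.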
Numbers stand for hits; – = inactive; ? = inconclusive; · = not tested or not shown; [ ] = another dose, or the depositor's remark. Calls come from the whole dose curve; as a rule, active = well fitted curve in the direction sought with a large enough effect; inconclusive = small, poorly fitted or top-dose-only effect, or another doubt; inactive = no such curve, though single readings can be large; an effect the other way counts as inactive or inconclusive.

SMILES	AMA1-RON2 inh	AmpC inh detg	Pf growth 48h	AmpC no deterg	HCV inh	Pf growth 96h
Cc1cc(C)nc(-n2nc(C)cc2NC(=O)CNCc2ccccc2)n1	–	–	–	–	–	–[5.75 µM]
COc1ccc(C(=O)Nc2ccccc2C(=O)N/N=C/c2ccccn2)cc1OC	–	–	4.15µM	–	?	11.7µM
Cc1ccc2c(Sc3ccc(Cl)cc3)c(C(=O)N3CCCCC3)[nH]c2c1	·	–	·	·	·	·
O=C(CSc1n[nH]c(-c2ccc(F)cc2)n1)NCc1ccccc1Cl	·	–	·	·	·	·
CCOC(=O)c1cccc(NC(=O)C2Cc3ccccc3N2C(=O)c2ccccc2)c1 (stereo unspecified)	·	–	·	·	·	·
CCOC(=O)c1c(C)[nH]c(C)c1S(=O)(=O)N(C)CC(=O)Nc1ccccc1OC	–	–	10µM	–	–	?
O=C(CCC1N=C2c3ccccc3N=C(SCc3cccc(F)c3)N2C1=O)NCc1ccc(F)cc1 (stereo unspecified)	·	–	·	·	·	·
COc1cc(/C=N/NC(=S)Nc2cccc(S(=O)(=O)N(C)C)c2)cc(OC)c1O	–	?	–	–	–	11.7µM
COc1ccccc1CNC(=O)c1ccc(-c2nc(CN3CCc4ccccc43)c(C)o2)cc1	·	–	·	·	·	·
O=C(Cc1ccc(S(=O)(=O)N2CCOCC2)s1)Nc1ccc(S(=O)(=O)N2CCCCC2)cc1	–	–	?	–	–	?
Cc1ccc(NC(=O)C2CCCN2S(=O)(=O)c2ccc3c(c2)C(C)(C)C(=O)N3C)cc1 (stereo unspecified)	·	–	·	·	·	·
CCO[C@@H]1OC(C(=O)N2CCOCC2)=C[C@H](C2CCCCC2)[C@H]1CCCO	–	–	–	–	–	–
Cc1nc(N2CCC(C)CC2)c2nnn(Cc3ccccc3)c2n1	–	–	11.7µM	–	?	14.7µM
O=C(NCCOc1ccccc1)C(c1ccccc1)c1ccccc1	–	–	?	–	–	?
O=c1c2c(ncn2C2CCCC2)n(Cc2ccccc2)c(=O)n1CCOc1ccc(Br)cc1	–	–	13µM	–	?	13µM
O=C(CSc1nc(=O)n(Cc2ccco2)c2c1CCC2)NCc1ccc(Cl)cc1	·	–	·	·	·	·
COc1ccc(/C=C2\Sc3ccc(C(=O)NCc4cccnc4)cc3N(C)C2=O)cc1OC	?	–	?	–	8.91µM	–
Cc1ccc(NC(=O)c2cc3ccccn3n2)cc1F	·	–	·	·	·	·
CCc1ccc(NC(=O)CSc2nc(C)cc(COC)c2C#N)cc1	·	–	·	·	·	·
CC12CCC3C(CCC4(O)CC(O)CCC34C=O)C1(O)CCC2C1=CC(=O)OC1 (stereo unspecified)	–	·	·	·	?	·
COc1ccccc1CCNC(=O)C(=O)NCC(c1cccs1)S(=O)(=O)c1ccc(C)cc1 (stereo unspecified)	·	–	·	·	·	·
Cc1cc(C)c(NC(=O)Cn2c(=O)n(CCC(=O)NCc3ccc4c(c3)OCO4)c(=O)c3ccccc32)c(C)c1	·	–	·	·	·	·
COc1ccc(NC(=O)c2cc(-c3ccccn3)nc3c(C)cc(C)cc23)c(C)c1	–	–	?	–	?	–
COc1cc(/C=N/NC(=O)Cc2ccc(Br)cc2)cc(OC)c1O	–	–	–	–	?	12µM
CCOC(=O)c1sc(NC(=O)c2sccc2C)cc1C	–	–	·	–	10µM	–
SMILES	AMA1-RON2 inh	AmpC inh detg	Pf growth 48h	AmpC no deterg	HCV inh	Pf growth 96h
CC1CCCN(S(=O)(=O)c2ccc(NC(=O)Cc3ccc(S(=O)(=O)N4CCOCC4)s3)cc2)C1 (stereo unspecified)	–	?	?	–	?	7.4µM
Cc1cc(C(=O)CSc2nnc(-c3cccs3)o2)c(C)n1-c1ccccc1	–	–	–	–	8.9µM	?
Cc1cccc2cc(C#N)c(NCCNS(=O)(=O)c3ccc4c(c3)OCCO4)nc12	–	–	–	–	?	5.22µM
COc1cccc(/C=N/NC(=S)Nc2cccc(S(=O)(=O)N(C)C)c2)c1	–	–	?	–	–	–
O=C(Nc1cc(Cl)ccc1O)c1cc(-c2ccc3c(c2)OCO3)on1	·	–	·	·	·	·
CCOC(=O)C1CCN(S(=O)(=O)c2cc(-c3cc(C)no3)ccc2OC)CC1	·	–	·	·	·	·
